Results published in PubChem BioAssay (Tox21).
Calls of active or inactive are those of the source. Calls follow the shape of the dose curve; as a rule, active = well fitted curve in the direction sought with a large enough effect in the repeat runs; inconclusive = weak or mixed curves; inactive = flat fitted curve, though single readings scatter.

test: qHTS assay to test for compound auto fluorescence at 535 nm (green) in HepG2 cells (AID 720675); details: green autofluorescence 485/535 nm, 1 h; series mostly up to 91.3 µM
Description: National Center for Advancing Translational Sciences [NCATS]
NIH Chemical Genomics Center [NCGC]
U.S. Environmental Protection Agency [EPA]
National Institutes of Environmental Health Sciences [NIEHS]
National Toxicology Program [NTP]
U.S. Food and Drug Administration [FDA]
Compound auto fluorescence often interferes with screening of the compound library against various biological targets and signaling pathways. Some of these compounds may have fluorophoric properties. Such properties may interfere with the assay outputs resulting in false positives and/or negatives. To decrease such complications and ensure the compound activities are relevant in terms of biological response, the Tox21 10K compound library was screened for auto fluorescence.
From the fluorophores used as reporter signals in our screening assays, the auto fluorescence equivalencies of compounds against three fluorophores have been evaluated: Triamterene, Fluorescein and Rose Bengal sodium for blue, green and red fluorescence, respectively. The fluorescence intensities were measured using Excitation/Emission wavelengths at 405/460nm, 485/535nm and 540/590nm for blue, green and red labels, respectively. This assay includes the green fluorescence data.
Tox21 Assay Protocol Summary:
2,000 HepG2 cells in 5 uL of culture medium (MEM containing 10% FBS) per well were dispensed into black wall/clear bottom 1536-well plates using a Multidrop Combi Dispenser (ThermoFisher Scientific, Waltham, MA). The assay plates were incubated overnight at 37 C to allow cell attachment to the well bottom, followed by the transfer of 23 nL compound or DMSO vehicle by a pintool work station (Kalypsys , San Diego, CA). After the assay plates were incubated for 1 hr at 37 C and 5% CO2, fluorescence intensities in the assay plates were measured by an Envision (PerkinElmer, Shelton, CT) plate reader using three labels for measuring blue, green and red fluorescence at […] 460, 535 and 590 nm respectively.

Row | SMILES | outcome
1 | O=c1c(-c2ccc(O)cc2)coc2cc(O)ccc12 | inactive
2 | O=C(c1cc(O)c(O)c(O)c1)c1ccc(O)c(O)c1O | inactive
3 | C=C1CC[C@H](O)CC1=C/C=C1\CCC[C@]2(C)[C@@H]([C@H](C)/C=C/[C@H](C)C(C)C)CC[C@@H]12 | inactive
4 | CCCCCCCCCC(=O)O | inactive
5 | C/C=C(C)/C=C/C=C(C)C | inactive
6 | O=C1CCCCC1 | inactive
7 | CCCCC(CC)COC(C)=O (stereo not given) | inactive
8 | CCCCCCCCC | inactive
9 | Cc1cc(O)cc(C)c1Cl | inactive
10 | CNC[C@H](O)[C@@H](O)[C@H](O)[C@H](O)CO | inactive
11 | Cn1c([N+](=O)[O-])cnc1COC(N)=O | inactive
12 | OCCOCCOCCOCCO | inactive
13 | CC#C[C@]1(O)CC[C@H]2[C@@H]3CCC4=CC(=O)CCC4=C3[C@@H](c3ccc(N(C)C)cc3)C[C@@]21C | inactive
14 | Cc1cc(=O)[nH]c(C(C)C)n1 | inactive
15 | O=S(=O)(Oc1ccc(Cl)cc1Cl)c1ccccc1 | inactive
16 | CCCCOCCO | inactive
17 | ClC1=C(Cl)C(Cl)(Cl)C(Cl)=C1Cl | inactive
18 | Nc1nc2ncc(CNc3ccc(C(=O)N[C@@H](CCC(=O)O)C(=O)O)cc3)nc2c(=O)[nH]1 | inactive
19 | CC1=C(/C=C/C(C)=C/C=C/C(C)=C/CO)C(C)(C)CCC1 | inactive
20 | CCOC(=O)/C=C\C(=O)OCC | inactive

Row | SMILES | outcome
21 | C=C(C#N)C(=O)OCC | inactive
22 | CC1CC(OC(=O)c2ccccc2O)CC(C)(C)C1 (stereo not given) | inactive
23 | NS(=O)(=O)c1cc2c(cc1Cl)NC=NS2(=O)=O | inactive
24 | O=[N+]([O-])c1cc(N(CCO)CCO)ccc1NCCO | inactive
25 | CCCCCCOC(C)=O | inactive
26 | O=C(O)c1cc(-c2ccccc2)nc2ccccc12 | inactive
27 | O=C(Cl)c1c(Cl)c(Cl)c(C(=O)Cl)c(Cl)c1Cl | inactive
28 | C[C@@H]1O[C@@H](OC[C@H]2O[C@@H](Oc3c(-c4ccc(O)c(O)c4)oc4cc(O)cc(O)c4c3=O)[C@H](O)[C@@H](O)[C@@H]2O)[C@H](O)[C@H](O)[C@H]1O | inactive
29 | CC1(C)CC(N=C=O)CC(C)(CN=C=O)C1 (stereo not given) | inactive
30 | Oc1ccc2ccccc2c1 | inactive
31 | CC(C)(N=C=O)c1cccc(C(C)(C)N=C=O)c1 | inactive
32 | CC(=O)Nc1ccc(C(=O)O)cc1 | inactive
33 | CCC(C)C=O (stereo not given) | inactive
34 | Cc1cc(Cc2ccc(N)c(C)c2)ccc1N | inactive
35 | Oc1c(Cl)cc(Cl)c(Cl)c1Cl | inactive
36 | CC(C)(CO)COC(=O)C(C)(C)CO | inactive
37 | Clc1cc(Cl)c(Cl)cc1Cl | inactive
38 | CCCCC(CC)C(=O)OCCOCCOCCOC(=O)C(CC)CCCC (stereo not given) | inactive
39 | C=C(C)C(=O)OCCC[Si](OC)(OC)OC | inactive
40 | CC(=O)CCc1ccccc1 | inactive
